Test results: PubChem BioAssay (NCI)
Compounds without any hit were thinned out: in the full panel of roughly 79,000, 15% have a hit. Calls of active or inactive are those of the source. Rule as the data show it: active = growth inhibition above about 70%; inactive = the rest.

Key:
[1] = NCI Yeast Anticancer Drug Screen. Data for the wt2 strain (AID 169);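 also: 0% = growth of vehicle-treated yeast cultures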; conditions: S. cerevisiae wt2 strain growth inhibition, active compounds read high
In short: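 Inhibition of yeast growth was determined after compound treatment, normalised to controls receiving only vehicle.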

[2] = NCI Yeast Anticancer Drug Screen. Data for the mlh1 strain (AID 171);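 also: 0% = growth of vehicle-treated control cultures of the same strain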; conditions: S. cerevisiae mlh1 strain growth inhibition, active compounds read high
In short: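 Vehicle-normalised growth inhibition of a repair- or checkpoint-altered yeast strain following compound treatment.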

[3] = NCI Yeast Anticancer Drug Screen. Data for the sgs1 strain (AID 173);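 also: 0% = growth of vehicle-only control cultures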; conditions: S. cerevisiae sgs1 mutant, active compounds read high
In short: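 Screen format: yeast with repair or checkpoint alterations, compound exposure, growth read relative to vehicle.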

[4] = NCI Yeast Anticancer Drug Screen. Data for the mlh1 rad18 strain (AID 175); conditions: S. cerevisiae mlh1 rad18 strain growth inhibition, active compounds read high
In short: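 Vehicle-treated cultures served as the reference for growth inhibition in a yeast strain carrying DNA damage repair alterations exposed to each compound.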

[5] = NCI Yeast Anticancer Drug Screen. Data for the rad18 strain (AID 177); conditions: S. cerevisiae rad18 mutant growth inhibition, active compounds read high
In short: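 Test articles were incubated with altered yeast defective in DNA damage repair. Results are given as inhibition of growth versus vehicle.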

[6] = NCI Yeast Anticancer Drug Screen. Data for the rad52 strain (AID 147);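 also: 0% = growth of vehicle-treated control cultures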; conditions: S. cerevisiae rad52 mutant growth inhibition, active compounds read high
In short: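 Vehicle-treated cultures served as the reference for growth inhibition of compound-exposed yeast bearing a DNA repair mutation.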

[7] = NCI Yeast Anticancer Drug Screen. Data for the wt1 strain (AID 149);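 also: 0% = growth of vehicle-treated wt1 cultures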; conditions: S. cerevisiae wt1 strain (SPY 50644) growth inhibition, active compounds read high
In short: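 Measured: growth of wt1 yeast under compound versus vehicle treatment, reported as inhibition.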

[8] = NCI Yeast Anticancer Drug Screen. Data for the rad50EPP+ strain (AID 151);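 also: 0% = growth of vehicle-treated control cultures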; conditions: S. cerevisiae rad50 mutant strain, active compounds read high
In short: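 In this screen, rad50EPP+ yeast were exposed to compounds. Growth inhibition was scored against vehicle-treated controls.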

[9] = NCI Yeast Anticancer Drug Screen. Data for the mgt1 strain (AID 153); conditions: S. cerevisiae mgt1 mutant growth inhibition, active compounds read high
In short: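 mgt1 strain exposed; growth vs vehicle control recorded as inhibition.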

[10] = NCI Yeast Anticancer Drug Screen. Data for the rad50 strain (AID 155);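 also: 0% = growth of vehicle-only cultures of the same strain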; conditions: S. cerevisiae rad50 strain growth inhibition, active compounds read high
In short: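 Growth of the mutant yeast was measured after compound exposure and referenced to vehicle-treated cultures.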

[11] = NCI Yeast Anticancer Drug Screen. Data for the mec2-1 strain (AID 157); conditions: S. cerevisiae mec2-1 strain, active compounds read high
In short: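 Vehicle-treated cultures served as reference for growth inhibition of compound-exposed mec2-1 yeast.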

[12] = NCI Yeast Anticancer Drug Screen. Data for the rad14 strain (AID 159);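 also: 0% = growth of vehicle-treated control cultures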; conditions: S. cerevisiae rad14 strain growth inhibition, active compounds read high
In short: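 Here, inhibition of yeast growth was measured after compound exposure, using a strain with a genetic defect in DNA damage repair and vehicle-treated cultures as the reference.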

[13] = NCI Yeast Anticancer Drug Screen. Data for the sgs1 mgt1 strain (AID 161);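 also: 0% = growth of cultures given vehicle only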; conditions: S. cerevisiae sgs1 mgt1 strain, active compounds read high
In short: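 Test agents were incubated with a DNA-repair-mutant yeast strain. Growth was then read and compared against vehicle-treated controls.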

[14] = NCI Yeast Anticancer Drug Screen. Data for the CLN2oe strain (AID 163);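 also: 0% = growth of vehicle-only control cultures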; conditions: S. cerevisiae CLN2oe strain, active compounds read high
In short: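 Inhibition relative to vehicle-treated yeast is reported. Cells: strain with genetic alteration in cell-cycle control, grown with compound.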

[15] = NCI Yeast Anticancer Drug Screen. Data for the cln2 rad14 strain (AID 165);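 also: 0% = growth equal to vehicle treated cultures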; conditions: S. cerevisiae cln2 rad14 strain, active compounds read high
In short: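 Each compound was tested on cln2 rad14 yeast. Inhibition of growth was calculated against vehicle-exposed controls.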

[16] = NCI Yeast Anticancer Drug Screen. Data for the bub3 strain (AID 167); conditions: S. cerevisiae bub3 mutant strain, active compounds read high
In short: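 Whole-cell yeast assay. The mutant strain was incubated with compounds, and growth inhibition was determined by comparison with vehicle-treated cells.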

[17] = at 5.0 µM (retest, dose inferred, filed as 0.5)
[18] = at 50.0 µM (retest, dose inferred, filed as 5.0)

Measured: growth inhibition

S=C(S)NCC1CCC(CNC(=S)S)CC1 (stereo not given)
inactive: [1]; at 33.0 µM 28% | [2]; at 1.2 µM -4% | [2]; at 3.7 µM 15% | [2]; at 11.0 µM 5% | [2]; at 33.0 µM 32% | [3]; at 1.2 µM -3% | [3]; at 3.7 µM 14% | [3]; at 11.0 µM 16% | [3]; at 33.0 µM 48% | [4]; [17] 44% | [4]; at 50.0 µM 43.5% | [5]; at 1.2 µM 2% | [5]; at 3.7 µM 6% | [5]; at 11.0 µM 16% | [5]; at 33.0 µM 18%
active: [1]; at 100.0 µM 83% | [2]; at 100.0 µM 71% | [3]; at 100.0 µM 87% | [4]; [18] 99% | [5]; at 100.0 µM 78%

N#CC(=S)Nc1cccc(Cl)c1
active: [9]; at 100.0 µM 76% | [10]; [18] 82% | [11]; at 100.0 µM 80% | [12]; at 100.0 µM 79% | [1]; at 100.0 µM 94% | [2]; at 100.0 µM 78% | [3]; at 100.0 µM 70% | [4]; [18] 86% | [4]; at 50.0 µM 88.4%
inactive: [6]; at 1.2 µM 3% | [6]; at 3.7 µM 1% | [6]; at 11.0 µM 10% | [6]; at 33.0 µM 26% | [6]; at 100.0 µM 50% | [7]; at 1.2 µM 7% | [7]; at 3.7 µM 10% | [7]; at 11.0 µM 23% | [7]; at 33.0 µM 31% | [7]; at 100.0 µM 41% | [8]; at 1.2 µM -12% | [8]; at 3.7 µM 2% | [8]; at 11.0 µM 10% | [8]; at 33.0 µM 25% | [8]; at 100.0 µM 46% | [9]; at 1.2 µM 2% | [9]; at 3.7 µM 15% | [9]; at 11.0 µM 24% | [9]; at 33.0 µM 42% | [10]; at 1.2 µM 5% | [10]; at 3.7 µM 8% | [10]; [17] 39% | [10]; at 11.0 µM 3% | [10]; at 33.0 µM 18% | [10]; at 50.0 µM 46.9% | [10]; at 100.0 µM 51% | [11]; at 1.2 µM 28% | [11]; at 3.7 µM 19% | [11]; [17] 19% | [11]; at 11.0 µM 33% | [11]; at 33.0 µM 28% | [11]; [18] 64% | [11]; at 50.0 µM 57% | [12]; at 1.2 µM 2% | [12]; at 3.7 µM -6% | [12]; at 11.0 µM 9% | [12]; at 33.0 µM 35% | [13]; [17] 28% | [13]; [18] 68% | [13]; at 50.0 µM 66.7% | [14]; at 1.2 µM 8% | [14]; at 3.7 µM 28% | [14]; at 11.0 µM 17% | [14]; at 33.0 µM 43% | [14]; at 100.0 µM 54% | [15]; [17] 8% | [15]; [18] 27% | [15]; at 50.0 µM 17.6% | [16]; at 1.2 µM 12% | [16]; at 3.7 µM 7% | [16]; [17] 26% | [16]; at 11.0 µM 2% | [16]; at 33.0 µM 41% | [16]; [18] 63% | [16]; at 50.0 µM 51.3% | [16]; at 100.0 µM 67% | [1]; at 1.2 µM 2% | [1]; at 3.7 µM 5% | [1]; at 11.0 µM -22% | [1]; at 33.0 µM 31% | [2]; at 1.2 µM 2% | [2]; at 3.7 µM 7% | [2]; at 11.0 µM 26% | [2]; at 33.0 µM 43% | [3]; at 1.2 µM 2% | [3]; at 3.7 µM 7% | [3]; at 11.0 µM 24% | [3]; at 33.0 µM 43% | [4]; [17] 64% | [5]; at 1.2 µM 1% | [5]; at 3.7 µM 12% | [5]; at 11.0 µM 23% | [5]; at 33.0 µM 37% | [5]; at 100.0 µM 58%

NC(N)=NCCCS(=O)(=O)Nc1ccc(Nc2c3ccccc3nc3cc([N+](=O)[O-])ccc23)cc1
active: [6]; at 33.0 µM 79% | [6]; at 100.0 µM 91% | [10]; at 33.0 µM 83% | [10]; [18] 88% | [10]; at 50.0 µM 72.9% | [10]; at 100.0 µM 89% | [11]; [18] 74% | [11]; at 100.0 µM 70% | [12]; at 100.0 µM 81% | [13]; [18] 83% | [16]; [18] 70% | [16]; at 100.0 µM 74% | [2]; at 100.0 µM 81% | [4]; [18] 83% | [5]; at 100.0 µM 74%
inactive: [6]; at 1.2 µM -26% | [6]; at 3.7 µM 8% | [6]; at 11.0 µM 36% | [7]; at 1.2 µM -20% | [7]; at 3.7 µM -18% | [7]; at 11.0 µM -26% | [7]; at 33.0 µM -15% | [7]; at 100.0 µM 42% | [8]; at 1.2 µM -21% | [8]; at 3.7 µM -11% | [8]; at 11.0 µM 17% | [8]; at 33.0 µM 44% | [8]; at 100.0 µM 68% | [9]; at 1.2 µM -24% | [9]; at 3.7 µM -29% | [9]; at 11.0 µM -10% | [9]; at 33.0 µM 18% | [9]; at 100.0 µM 65% | [10]; at 1.2 µM -4% | [10]; at 3.7 µM -4% | [10]; [17] 23% | [10]; at 11.0 µM 44% | [11]; at 1.2 µM -37% | [11]; at 3.7 µM -32% | [11]; [17] -22% | [11]; at 11.0 µM -26% | [11]; at 33.0 µM 11% | [11]; at 50.0 µM 60% | [12]; at 1.2 µM -10% | [12]; at 3.7 µM -1% | [12]; at 11.0 µM -1% | [12]; at 33.0 µM 31% | [13]; [17] 20% | [13]; at 50.0 µM 63.1% | [14]; at 1.2 µM -65% | [14]; at 3.7 µM -47% | [14]; at 11.0 µM -51% | [14]; at 33.0 µM -11% | [14]; at 100.0 µM 49% | [15]; [17] -18% | [15]; [18] 66% | [15]; at 50.0 µM 47.4% | [16]; at 1.2 µM 0% | [16]; at 3.7 µM 0% | [16]; [17] 11% | [16]; at 11.0 µM -10% | [16]; at 33.0 µM 3% | [16]; at 50.0 µM 57.8% | [1]; at 1.2 µM -49% | [1]; at 3.7 µM -58% | [1]; at 11.0 µM -77% | [1]; at 33.0 µM 23% | [1]; at 100.0 µM 50% | [2]; at 1.2 µM -20% | [2]; at 3.7 µM -10% | [2]; at 11.0 µM 3% | [2]; at 33.0 µM 32% | [3]; at 1.2 µM 29% | [3]; at 3.7 µM 1% | [3]; at 11.0 µM -13% | [3]; at 33.0 µM 23% | [3]; at 100.0 µM 69% | [4]; [17] -8% | [5]; at 1.2 µM -28% | [5]; at 3.7 µM -39% | [5]; at 11.0 µM -41% | [5]; at 33.0 µM -13%
